# Data from PMC7862700, “An all-to-all approach to the identification of sequence-specific readers for epigenetic DNA modifications on cytosine”.
# Legend:
# Experiment in all cases: DAPPL (digital affinity profiling via proximity ligation, sequencing); 10 mM Tris-HCl pH 7.5, 50 mM NaCl, 1 mM DTT, 4% glycerol, room temperature, 30 min; GST-TFs on glutathione beads, 16-mer random dsDNA library, 0.1% formaldehyde crosslink after washing; high values mean tight binding
# Conditions in all cases: protein: recombinant; tags: N-terminal GST; dsDNA, one strand shown
# ERF = molecular target: T1, ERF (Homo sapiens, UniProt P50548 1-548)
# T1 sequence: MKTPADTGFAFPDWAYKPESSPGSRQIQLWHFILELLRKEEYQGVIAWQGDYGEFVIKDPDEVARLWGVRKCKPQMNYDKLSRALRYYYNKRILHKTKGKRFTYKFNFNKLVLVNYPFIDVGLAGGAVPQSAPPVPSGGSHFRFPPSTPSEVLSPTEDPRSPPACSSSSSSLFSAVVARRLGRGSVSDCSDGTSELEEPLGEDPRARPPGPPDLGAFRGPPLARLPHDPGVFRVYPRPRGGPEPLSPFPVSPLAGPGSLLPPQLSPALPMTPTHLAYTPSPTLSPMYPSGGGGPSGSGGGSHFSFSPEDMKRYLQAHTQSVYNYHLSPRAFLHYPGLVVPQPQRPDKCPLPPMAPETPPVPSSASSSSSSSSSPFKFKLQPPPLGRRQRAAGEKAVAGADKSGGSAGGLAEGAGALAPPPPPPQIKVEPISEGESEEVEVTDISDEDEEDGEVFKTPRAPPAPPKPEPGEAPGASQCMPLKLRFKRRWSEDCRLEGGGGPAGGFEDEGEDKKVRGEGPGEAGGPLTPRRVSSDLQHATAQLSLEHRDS
# Procedure, shortened: (§1)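 Binding signal is given per hexamer as its read frequency for a factor divided by its frequency in the tag-only sample. GST-fused human transcription factors were expressed in yeast, captured on glutathione beads, barcoded with DNA and pooled with that sample, then incubated with 200 nmole of a 16-mer random double-stranded DNA library in Tris/NaCl/DTT/glycerol buffer for 30 min at room temperature. The pools were then washed, crosslinked, proximity-ligated, amplified by PCR and sequenced on an Illumina NextSeq500.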
# ETV3L = molecular target: T2, ETV3L (Homo sapiens, UniProt Q6ZN32 1-361)
# T2 sequence: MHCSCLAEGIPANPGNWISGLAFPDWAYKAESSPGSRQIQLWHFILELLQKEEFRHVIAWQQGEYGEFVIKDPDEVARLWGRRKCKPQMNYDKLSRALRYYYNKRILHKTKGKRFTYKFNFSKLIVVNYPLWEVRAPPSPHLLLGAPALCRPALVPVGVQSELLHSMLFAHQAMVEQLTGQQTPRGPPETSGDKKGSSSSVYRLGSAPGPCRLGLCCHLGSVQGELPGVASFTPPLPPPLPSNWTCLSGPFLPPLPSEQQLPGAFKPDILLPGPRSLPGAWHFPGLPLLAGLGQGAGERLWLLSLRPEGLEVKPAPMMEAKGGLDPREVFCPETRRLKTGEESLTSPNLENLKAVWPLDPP
# Procedure, shortened: as §1
# ETS2 = molecular target: T3, ETS2 (Homo sapiens, UniProt P15036 1-469)
# T3 sequence: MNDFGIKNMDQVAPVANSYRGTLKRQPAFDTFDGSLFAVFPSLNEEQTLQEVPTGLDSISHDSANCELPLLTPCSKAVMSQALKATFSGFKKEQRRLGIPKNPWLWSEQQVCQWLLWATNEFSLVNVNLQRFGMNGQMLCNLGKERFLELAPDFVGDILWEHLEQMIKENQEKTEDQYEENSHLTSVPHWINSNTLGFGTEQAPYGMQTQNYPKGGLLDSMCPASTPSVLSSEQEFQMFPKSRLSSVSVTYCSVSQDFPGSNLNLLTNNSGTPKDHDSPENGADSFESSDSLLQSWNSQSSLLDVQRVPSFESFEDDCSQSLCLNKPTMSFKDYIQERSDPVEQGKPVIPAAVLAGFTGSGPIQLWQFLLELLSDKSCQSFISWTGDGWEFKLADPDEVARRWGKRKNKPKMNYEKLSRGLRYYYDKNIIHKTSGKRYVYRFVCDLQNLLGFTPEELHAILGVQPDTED
# Procedure, shortened: as §1
# SPDEF = molecular target: T4, SPDEF (Homo sapiens, UniProt O95238 1-335)
# T4 sequence: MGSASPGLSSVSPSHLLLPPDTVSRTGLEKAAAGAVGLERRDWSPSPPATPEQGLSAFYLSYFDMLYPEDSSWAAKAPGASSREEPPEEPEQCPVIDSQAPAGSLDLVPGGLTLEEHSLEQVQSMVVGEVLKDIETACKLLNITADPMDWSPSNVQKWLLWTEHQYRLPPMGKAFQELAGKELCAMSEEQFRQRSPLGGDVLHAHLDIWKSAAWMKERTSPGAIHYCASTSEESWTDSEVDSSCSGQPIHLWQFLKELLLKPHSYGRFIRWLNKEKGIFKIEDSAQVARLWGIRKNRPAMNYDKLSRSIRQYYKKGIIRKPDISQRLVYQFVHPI
# Procedure, shortened: as §1
# ETV7 = molecular target: T5, ETV7 (Homo sapiens, UniProt Q9Y603 1-341)
# T5 sequence: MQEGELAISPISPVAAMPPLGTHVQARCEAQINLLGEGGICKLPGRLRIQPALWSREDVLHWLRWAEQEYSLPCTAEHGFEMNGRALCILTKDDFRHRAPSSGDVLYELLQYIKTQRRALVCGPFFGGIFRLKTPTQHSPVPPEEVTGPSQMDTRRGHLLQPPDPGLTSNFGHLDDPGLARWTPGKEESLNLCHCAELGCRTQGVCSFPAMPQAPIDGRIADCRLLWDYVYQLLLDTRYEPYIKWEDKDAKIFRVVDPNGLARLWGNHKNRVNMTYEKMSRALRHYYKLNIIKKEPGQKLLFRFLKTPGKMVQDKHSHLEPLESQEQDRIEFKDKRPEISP
# Procedure, shortened: as §1
# ELF5 = molecular target: T6, ELF5 (Homo sapiens, UniProt Q9UKW6-2 1-255)
# T6 sequence: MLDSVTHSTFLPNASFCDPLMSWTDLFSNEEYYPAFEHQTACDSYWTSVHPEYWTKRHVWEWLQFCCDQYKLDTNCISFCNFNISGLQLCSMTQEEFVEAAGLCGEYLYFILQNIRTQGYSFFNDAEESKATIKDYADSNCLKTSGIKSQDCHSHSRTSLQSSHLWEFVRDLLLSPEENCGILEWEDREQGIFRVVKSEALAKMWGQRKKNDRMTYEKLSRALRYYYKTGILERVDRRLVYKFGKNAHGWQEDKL
# Procedure, shortened: as §1
# ETV3 = molecular target: T7, ETV3 (Homo sapiens, UniProt P41162-2 1-143)
# T7 sequence: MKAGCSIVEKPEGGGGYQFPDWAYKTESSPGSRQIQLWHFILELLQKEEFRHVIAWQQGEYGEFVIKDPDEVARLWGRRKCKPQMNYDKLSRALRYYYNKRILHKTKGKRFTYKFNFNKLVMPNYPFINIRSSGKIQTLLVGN
# Procedure, shortened: as §1
# ETV6 = ETV6 (Homo sapiens, UniProt P41212 1-452)
# Chain of ETV6 (P41212 whole entry): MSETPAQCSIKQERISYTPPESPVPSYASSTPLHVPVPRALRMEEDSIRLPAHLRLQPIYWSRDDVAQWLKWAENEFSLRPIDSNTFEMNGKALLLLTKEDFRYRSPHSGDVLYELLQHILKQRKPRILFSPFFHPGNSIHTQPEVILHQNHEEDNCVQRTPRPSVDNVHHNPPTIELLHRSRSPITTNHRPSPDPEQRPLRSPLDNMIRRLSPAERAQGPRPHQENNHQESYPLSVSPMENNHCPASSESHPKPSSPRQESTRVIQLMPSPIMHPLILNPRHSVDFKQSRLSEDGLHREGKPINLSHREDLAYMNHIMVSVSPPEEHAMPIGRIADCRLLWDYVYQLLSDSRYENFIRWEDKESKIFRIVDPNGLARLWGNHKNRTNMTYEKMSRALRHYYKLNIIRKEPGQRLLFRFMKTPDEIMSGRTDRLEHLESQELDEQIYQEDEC
# Procedure, shortened: as §1
Sequence,binding signal (ERF),binding signal (ETV3L),binding signal (ETS2),binding signal (SPDEF),binding signal (ETV7),binding signal (ELF5),binding signal (ETV3),binding signal (ETV6)
TATATG,"1.48 fold enrichment (6-mer frequency, TF over GST control)","1.35 fold enrichment (6-mer frequency, TF over GST control)","1.38 fold enrichment (6-mer frequency, TF over GST control)","1.29 fold enrichment (6-mer frequency, TF over GST control)","1.29 fold enrichment (6-mer frequency, TF over GST control)","1.39 fold enrichment (6-mer frequency, TF over GST control)","1.41 fold enrichment (6-mer frequency, TF over GST control)","1.34 fold enrichment (6-mer frequency, TF over GST control)"
TAACTC,"1.29 fold enrichment (6-mer frequency, TF over GST control)","1.12 fold enrichment (6-mer frequency, TF over GST control)","1.25 fold enrichment (6-mer frequency, TF over GST control)","1.23 fold enrichment (6-mer frequency, TF over GST control)","1.22 fold enrichment (6-mer frequency, TF over GST control)","1.16 fold enrichment (6-mer frequency, TF over GST control)","1.25 fold enrichment (6-mer frequency, TF over GST control)","1.3 fold enrichment (6-mer frequency, TF over GST control)"
CCGACA,"1.22 fold enrichment (6-mer frequency, TF over GST control)","1.24 fold enrichment (6-mer frequency, TF over GST control)","1.26 fold enrichment (6-mer frequency, TF over GST control)","1.27 fold enrichment (6-mer frequency, TF over GST control)","1.13 fold enrichment (6-mer frequency, TF over GST control)","1.25 fold enrichment (6-mer frequency, TF over GST control)","1.24 fold enrichment (6-mer frequency, TF over GST control)","1.23 fold enrichment (6-mer frequency, TF over GST control)"
CTAAAC,"1.17 fold enrichment (6-mer frequency, TF over GST control)","1.18 fold enrichment (6-mer frequency, TF over GST control)","1.19 fold enrichment (6-mer frequency, TF over GST control)","1.22 fold enrichment (6-mer frequency, TF over GST control)","1.2 fold enrichment (6-mer frequency, TF over GST control)","1.19 fold enrichment (6-mer frequency, TF over GST control)","1.25 fold enrichment (6-mer frequency, TF over GST control)","1.17 fold enrichment (6-mer frequency, TF over GST control)"
CTCTCC,"1.43 fold enrichment (6-mer frequency, TF over GST control)","1.44 fold enrichment (6-mer frequency, TF over GST control)","1.43 fold enrichment (6-mer frequency, TF over GST control)","1.22 fold enrichment (6-mer frequency, TF over GST control)","1.31 fold enrichment (6-mer frequency, TF over GST control)","1.37 fold enrichment (6-mer frequency, TF over GST control)","1.45 fold enrichment (6-mer frequency, TF over GST control)","1.37 fold enrichment (6-mer frequency, TF over GST control)"
CAACTC,"1.26 fold enrichment (6-mer frequency, TF over GST control)","1.22 fold enrichment (6-mer frequency, TF over GST control)","1.26 fold enrichment (6-mer frequency, TF over GST control)","1.36 fold enrichment (6-mer frequency, TF over GST control)","1.12 fold enrichment (6-mer frequency, TF over GST control)","1.16 fold enrichment (6-mer frequency, TF over GST control)","1.31 fold enrichment (6-mer frequency, TF over GST control)","1.29 fold enrichment (6-mer frequency, TF over GST control)"
AAATGG,"1.49 fold enrichment (6-mer frequency, TF over GST control)","1.54 fold enrichment (6-mer frequency, TF over GST control)","1.54 fold enrichment (6-mer frequency, TF over GST control)","1.41 fold enrichment (6-mer frequency, TF over GST control)","1.38 fold enrichment (6-mer frequency, TF over GST control)","1.52 fold enrichment (6-mer frequency, TF over GST control)","1.5 fold enrichment (6-mer frequency, TF over GST control)","1.47 fold enrichment (6-mer frequency, TF over GST control)"
ATGTGC,"1.15 fold enrichment (6-mer frequency, TF over GST control)","1.11 fold enrichment (6-mer frequency, TF over GST control)","1.1 fold enrichment (6-mer frequency, TF over GST control)","1.23 fold enrichment (6-mer frequency, TF over GST control)","1.03 fold enrichment (6-mer frequency, TF over GST control)","1.09 fold enrichment (6-mer frequency, TF over GST control)","1.15 fold enrichment (6-mer frequency, TF over GST control)","1.1 fold enrichment (6-mer frequency, TF over GST control)"
CCACCC,"1.24 fold enrichment (6-mer frequency, TF over GST control)","1.37 fold enrichment (6-mer frequency, TF over GST control)","1.18 fold enrichment (6-mer frequency, TF over GST control)","1.22 fold enrichment (6-mer frequency, TF over GST control)","1.09 fold enrichment (6-mer frequency, TF over GST control)","1.21 fold enrichment (6-mer frequency, TF over GST control)","1.28 fold enrichment (6-mer frequency, TF over GST control)","1.24 fold enrichment (6-mer frequency, TF over GST control)"
TTCCCC,"1.46 fold enrichment (6-mer frequency, TF over GST control)","1.69 fold enrichment (6-mer frequency, TF over GST control)","1.64 fold enrichment (6-mer frequency, TF over GST control)","1.43 fold enrichment (6-mer frequency, TF over GST control)","1.43 fold enrichment (6-mer frequency, TF over GST control)","2.17 fold enrichment (6-mer frequency, TF over GST control)","1.89 fold enrichment (6-mer frequency, TF over GST control)","1.73 fold enrichment (6-mer frequency, TF over GST control)"
GACTAC,"1.19 fold enrichment (6-mer frequency, TF over GST control)","1.17 fold enrichment (6-mer frequency, TF over GST control)","1.08 fold enrichment (6-mer frequency, TF over GST control)","1.1 fold enrichment (6-mer frequency, TF over GST control)","1.17 fold enrichment (6-mer frequency, TF over GST control)","1.24 fold enrichment (6-mer frequency, TF over GST control)","1.11 fold enrichment (6-mer frequency, TF over GST control)","1.11 fold enrichment (6-mer frequency, TF over GST control)"
GGTCCC,"1.18 fold enrichment (6-mer frequency, TF over GST control)","1.25 fold enrichment (6-mer frequency, TF over GST control)","1.12 fold enrichment (6-mer frequency, TF over GST control)","1.29 fold enrichment (6-mer frequency, TF over GST control)","1.15 fold enrichment (6-mer frequency, TF over GST control)","1.13 fold enrichment (6-mer frequency, TF over GST control)","1.2 fold enrichment (6-mer frequency, TF over GST control)","1.09 fold enrichment (6-mer frequency, TF over GST control)"
